MITF TRPM1 inh = reduces MITF-dependent TRPM1 promoter luciferase signal | SK-MEL-5 TRPM1 promoter luciferase, 24 h | inhibition, % at 12.5 µM | actives 0.83% (n = 330,000);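 active = mean inhibition across replicates of 60% or more, whatever share of single replicates reaches that level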
CHOP inh = blocks CHOP induction under ER stress; CHO-K1 CHOP-promoter luciferase, tunicamycin-induced, 15-18 h; inhibition, % at 10 µM; actives 3.8% (n = 220,000);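 active = compounds that reduced the stress-induced luciferase reporter signal by more than about 70% of percent inhibition, limit read from the data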;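 also: 0% = tunicamycin plus vehicle and 100% = wells without tunicamycin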
HIF-2a inh = HIF-2a inhibition. 786-0 RCC cells HIF-2a reporter, luciferase luminescence, overnight. inhibition, % at 18.8 µM. actives 0.72% (n = 360,000). AID 624352;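 active = inhibition of the luminescence signal of 40% or more relative to plate controls, in a single-dose primary screen at 18.75 µM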
CF NFkB inh = inhibitors of cystic fibrosis induced NF-kB | inhibition, % at 5 µM | KKLEB NF-kB-GFP reporter, PAF-induced, GFP fluorescence overnight | actives 0.86% (n = 360,000);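 active = at least 50% inhibition at 5 µM, scaled per plate between neutral and stimulator controls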;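 also: PAF is a Pseudomonas aeruginosa culture filtrate used as stimulus; plate controls were PAF-stimulated DMSO wells for no effect and unstimulated DMSO wells for full effect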
KKLEB cytotox = reduces viability of KKLEB cystic fibrosis airway cells. actives 0.36% (n = 360,000). AID 602141. activity change (cytotoxicity), % at 5 µM. KKLEB CF airway cells viability, ATPlite luminescence, overnight; stronger effect = lower value; cells stimulated with P. aeruginosa culture filtrate;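 active = corrected activity change at or below -50% at 5 µM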
Peg3 promoter = Peg3 promoter activity inhibition; actives 1.7% (n = 360,000); HeLa PEG-Prom luciferase reporter, luminescence, overnight; AID 588405; inhibition, % at 20 µM;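 active = inhibition of at least 50% at 20 µM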
Mdm2-MdmX confirm = Mdm2/MdmX (human) interaction inhibition, confirmed. shares compounds with HIF-2a inh. SaOS-2 split-luciferase Mdm2/MdmX complementation, luminescence. inhibition, % at 8 µM. actives 99% (n = 740). AID 504601;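 active = mean inhibition of the luminescence signal across two replicates at or above 26 percent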
HIF-2a inh conf = confirmation of HIF-2a inhibitors | 786-0 RCC cells, HIF-2a luciferase reporter luminescence, overnight | shares compounds with HIF-2a inh | inhibition, % at 18.8 µM | actives 56% (n = 1,800);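 active = mean inhibition across four replicates of at least 40 percent at the single tested concentration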
HIF-1a cs = counter-screen for HIF-2a inhibitors: HIF-1a inhibition in MiaPaCa-2 cells. shares compounds with HIF-2a inh. MiaPaCa-2 HIF-1a luciferase reporter, desferoxamine, overnight. inhibition, % at 18.8 µM. actives 72% (n = 1,800). AID 651589;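 active = mean inhibition of the reporter signal across four replicates at the single tested dose of 50% or more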
Active calls of the source: *. Sampled rows, rich in hits. Any-hit rate of the full collection: about 4.3%.

How did O=C(Nc1nncs1)c1cc2c(s1)CCC2 do in these assays?
MITF TRPM1 inh: -73; CHOP inh: 6; HIF-2a inh: -184; CF NFkB inh: 5; KKLEB cytotox: -15; Peg3 promoter: -181

Results for COc1ccc(C(=O)C(=O)N2CCN(c3ccccc3F)CC2)cc1 ?
HIF-2a inh: -7

Results for CN1CCN(C(=O)CN(C)S(=O)(=O)c2cc(Cl)ccc2Cl)CC1 ?
MITF TRPM1 inh: -3; HIF-2a inh: 8; CF NFkB inh: 6; KKLEB cytotox: 4; Peg3 promoter: -3

What do the screens show for `Cc1cccc(Cn2ncc(Cl)c(Cl)c2=O)c1`?
MITF TRPM1 inh: 28; CHOP inh: -99; HIF-2a inh: 13; CF NFkB inh: 23; KKLEB cytotox: 11; Peg3 promoter: 44; Mdm2-MdmX confirm: 103*

Results for CCN(CC1CCCO1)C(=O)CCc1nnc(CCc2ccc(OC)cc2)o1 (stereo not given) ?
MITF TRPM1 inh: 3; HIF-2a inh: -45; CF NFkB inh: 15; KKLEB cytotox: 1; Peg3 promoter: -28

Results for COc1cc2c3nnc(-c4ccc(F)cc4)c-3cn(Cc3ccccc3)c2cc1OC ?
CHOP inh: -116; HIF-2a inh: -24; CF NFkB inh: -348; KKLEB cytotox: 11; Peg3 promoter: 103*; Mdm2-MdmX confirm: 103*

What do the screens show for `Cn1c(/C=C/c2ccc([N+](=O)[O-])o2)nc2ccccc2c1=O`?
MITF TRPM1 inh: 85*; HIF-2a inh: 75*; CF NFkB inh: -11; KKLEB cytotox: -6; Peg3 promoter: 110*; Mdm2-MdmX confirm: 102*; HIF-2a inh conf: -7; HIF-1a cs: 105*

What do the screens show for `Cc1c(CCC(=O)N[C@@H](C)C(=O)O)c(=O)oc2c(C)c3oc4c(c3cc12)CCCC4`?
MITF TRPM1 inh: 14; HIF-2a inh: 50*; CF NFkB inh: -3; KKLEB cytotox: 2; Peg3 promoter: -36; HIF-2a inh conf: 60*; HIF-1a cs: 36

Results for CCOC(=O)c1c(NC(C)=O)sc2c(O)cccc12 ?
MITF TRPM1 inh: 2; CHOP inh: 33; HIF-2a inh: 20; CF NFkB inh: -4; KKLEB cytotox: -6; Peg3 promoter: 11

Results for CCc1ccc(-c2nnn(CCC(=O)OC)n2)cc1 ?
MITF TRPM1 inh: 16; CHOP inh: 75*; HIF-2a inh: 87*; CF NFkB inh: 2; KKLEB cytotox: -5; Peg3 promoter: -27; HIF-2a inh conf: 94*; HIF-1a cs: 70*

Results for O=C(NCCCN1CCOCC1)c1cc(-c2ccc(Cl)c(Cl)c2)on1 ?
MITF TRPM1 inh: -10; HIF-2a inh: -50; CF NFkB inh: 25; KKLEB cytotox: -8; Peg3 promoter: -29

Results for Oc1ccccc1N=Nc1nc(-c2ccccc2)c(-c2ccccc2)[nH]1 ?
MITF TRPM1 inh: 80*; CHOP inh: 61; HIF-2a inh: 17; CF NFkB inh: 81*; KKLEB cytotox: 2; Peg3 promoter: 49; Mdm2-MdmX confirm: 87*

What do the screens show for `COc1ccc(Cn2nnnc2C(c2cc3cccc(C)c3[nH]c2=O)N2CCN(C)CC2)cc1` (stereo not given)?
MITF TRPM1 inh: -11; CHOP inh: 31; HIF-2a inh: 41*; CF NFkB inh: -24; KKLEB cytotox: -5; Peg3 promoter: 12; HIF-2a inh conf: -3; HIF-1a cs: 10

Results for S=c1[nH]nc(-c2ccccc2)n1/N=C/c1ccc(-c2ccccc2Cl)o1 ?
MITF TRPM1 inh: 6; CHOP inh: -24; HIF-2a inh: 0; CF NFkB inh: 7; KKLEB cytotox: 19; Peg3 promoter: 12; Mdm2-MdmX confirm: 100*

High-throughput results (PubChem BioAssay)
